High-throughput results deposited in PubChem BioAssay by The Scripps Research Institute Molecular Screening Center.
Compounds with a hit are over-represented: about 4.1% of the library has one in this group of screens.
hcDAF-12 act: H. contortus DAF-12 activation, primary screen | activation, % at 6.8 µM | actives 1.4% (n = 370,000) | AID 652067 | HEK293 hcDAF-12 lit1-tk-luc reporter, luminescence; 0% DMSO, 100% Δ7-dafachronic acid;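 active means activation above the mean of all tested compounds plus 3 SD, cut at about 5.5% in these data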;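 further: 100% = response to 3 µM Δ7-dafachronic acid high control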
ssDAF12 agonist: activates DAF-12 receptor from parasite S. stercoralis | activation, % at 6.8 µM | AID 652126 | actives 1% (n = 370,000) | HEK293 ssDAF-12/GRIP1 lit1-tk-luc reporter, luminescence; % of 3 µM dafachronic acid response;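 active means activation above the mean over all tested compounds plus 3 SD, cut at about 0.9% in these data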;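 further: 0% = DMSO-only wells and 100% = 3 µM delta7-dafachronic acid wells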
hgDAF-12 ag: hgDAF-12 agonism, primary luciferase screen; AID 687014; activation, % at 6.8 µM; actives 1.8% (n = 370,000); HEK293 GAL4-hgDAF12 UAS-luciferase reporter, agonist luminescence; normalized to butyrate control;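 active means activation above a cutoff set at the mean of all screened compounds plus 3 SD, cut at about 10% in these data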;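 further: 0% = DMSO wells and 100% = sodium butyrate wells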
DAX1 inh-1: inhibits human nuclear receptor DAX1. actives 0.99% (n = 340,000). HEK293 Gal4-DAX1 luciferase reporter, luminescence. P51843. inhibition, % at 6.75 µM;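 active means inhibition above the mean over all tested compounds plus 3 SD, cut at about 4.2% in these data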;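 further: 0% = DAX1-transfected cells with DMSO and 100% = empty-vector control cells with DMSO; inhibition shows as a rise in luminescence from relieved DAX1 repression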
DAX1 inh-2: blocks DAX1 repression of SF-1 activated StAR promoter; inhibition, % at 6.8 µM; HEK293T StAR-luciferase reporter, SF-1/DAX-1 repression relief; AID 652010; actives 1.1% (n = 370,000);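 active means inhibition above the mean over all tested compounds plus 3 SD, cut at about 3.6% in these data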;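 further: 0% = DAX-1 cells with DMSO and 100% = cells lacking DAX-1 with DMSO; higher inhibition means more luminescence from relief of DAX-1 repression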
LXR ag: counter-screen for hcDAF-12 agonists: agonists of human LXR-beta; AID 743027; HEK293 Gal4-LXR tk-luc reporter, luminescence, 24 h; normalized: DMSO 0%, positive control 100%; activation, % at 6.8 µM; shares compounds with hcDAF-12 act; 3,400 tested, under 10 active;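 active means mean percent activation of the reporter above a cutoff set as the average over tested compounds plus their standard deviation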
Target sequence (P55055 whole entry, looked up, the tested form may be a part): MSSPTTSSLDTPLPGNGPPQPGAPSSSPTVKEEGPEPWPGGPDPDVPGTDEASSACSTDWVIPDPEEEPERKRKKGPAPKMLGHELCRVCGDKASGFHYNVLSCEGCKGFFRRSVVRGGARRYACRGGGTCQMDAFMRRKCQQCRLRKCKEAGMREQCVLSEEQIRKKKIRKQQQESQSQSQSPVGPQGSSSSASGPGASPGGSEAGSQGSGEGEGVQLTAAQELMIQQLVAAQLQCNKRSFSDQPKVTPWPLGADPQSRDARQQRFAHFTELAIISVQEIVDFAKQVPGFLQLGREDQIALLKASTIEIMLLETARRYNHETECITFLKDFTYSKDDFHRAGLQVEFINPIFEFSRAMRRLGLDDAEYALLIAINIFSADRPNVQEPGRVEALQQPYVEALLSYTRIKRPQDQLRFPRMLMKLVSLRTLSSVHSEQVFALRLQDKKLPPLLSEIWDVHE
hcDAF12 conf: confirmation of H. contortus DAF-12 agonists; shares compounds with hcDAF-12 act; HEK293 hcDAF-12 lit1-tk-luc reporter, luminescence; % of Δ7-dafachronic acid response; activation, % at 6.8 µM; actives 61% (n = 3,400);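 active means mean activation across triplicate tests above the threshold derived from the earlier primary screen, cut at about 5.5% in these data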;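 further: 0% = DMSO only wells and 100% = 3 µM Δ7-dafachronic acid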
hgDAF12 conf: confirmation of H. glycines DAF-12 agonists; shares compounds with hgDAF-12 ag; HEK293 GAL4-hgDAF12 luciferase reporter, agonist mode; percent of butyrate response; activation, % at 6.8 µM; actives 80% (n = 3,300);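 active means mean activation over triplicate wells above the hit cutoff derived from the earlier primary screen, cut at about 11% in these data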;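 further: 0% = DMSO low control and 100% = 2 mM sodium butyrate high control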
LXRb DAF12 ctr: counter-screen for DAF-12 agonists: agonists of human LXR-beta | shares compounds with hgDAF-12 ag | HEK293 Gal4-LXR luciferase reporter, 24 h | activation, % at 6.8 µM | 3,300 tested, under 10 active | AID 743051;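 active means mean activation of the triplicate above a set limit carried over from the primary screen, none filed active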
The depositor's hits bear a star; · = no result shown.

SMILES	hcDAF-12 act	ssDAF12 agonist	hgDAF-12 ag	DAX1 inh-1	DAX1 inh-2	hgDAF12 conf	LXRb DAF12 ctr	others
COc1cc(NC(=O)C/C(C)=N/NC(=O)c2cccs2)c(OC)cc1Cl	7.9*	0	15*	2	4.0*	6	0	LXR ag=0;hcDAF12 conf=4
CCCS(=O)(=O)NCc1cn2c(C)csc2n1	10*	1.1*	15*	4	3.8*	6	0	LXR ag=0;hcDAF12 conf=4
Cc1cc(NC(=O)c2cc3cccc([N+](=O)[O-])c3[nH]2)ccc1F	7.7*	0	14*	9.7*	2	13*	1	LXR ag=1;hcDAF12 conf=7.1*
Cc1ccc(Nc2nc(N)c3ccccc3n2)cc1C	6.6*	0.9*	16*	-2	3	21*	1	LXR ag=2;hcDAF12 conf=8.0*
Cc1ccc(C(=O)N/N=C\c2sccc2C)cn1	0	-1	1	0	1	·	·
Cc1ccc(-c2ccc(C)c(N)c2C)c(C)c1N	-2	-1	-3	0	-1	·	·
O=C(Nc1cccc2ccccc12)c1ccc2sc([C@@H]3O[C@H](CO)[C@@H](O)[C@H]3O)nc2c1	0	-1	6	·	1	·	·
c1ccc(CCCCc2ccncc2)cc1	-1	-1	2	-1	-1	·	·
CCC(C)NC(=O)C1CCN(S(=O)(=O)c2ccc3[nH]c(=O)oc3c2)CC1 (centres undefined)	-1	-1	-2	·	1	·	·
O=C(Nc1ccccc1)c1cc2ccccc2s1	10*	1.1*	22*	3	4.2*	20*	1	LXR ag=2;hcDAF12 conf=11*
O=C(Nc1cccc(-c2cn3cccnc3n2)c1)c1ccc2c(c1)OCO2	-1	-2	4	1	-1	·	·
CC(C)(C)c1ccc(CC(=O)N2CCC2(C)C(=O)N2CCCCC2)cc1 (centres undefined)	0	-1	1	·	-2	·	·
O=C(Nc1c(-c2ccc(F)cc2)nc2ncccn12)c1ccccc1	-2	0	3	·	-1	·	·
CC(CN1CCN(Cc2ccccc2)CC1)c1ccccc1 (centres undefined)	-1	-1	1	1	0	·	·
COc1ccc(-c2cc(-c3ccccc3O)[nH]n2)cc1OC	7.9*	0	16*	4	3.6*	16*	1	LXR ag=1;hcDAF12 conf=3
Cc1ccc(S(=O)(=O)N2CCOCC2)cc1NC(=O)COc1ccccc1Cc1ccccc1	-3	-1	0	-1	-1	·	·
Cc1csc(NC(=O)/C=C/c2ccco2)n1	6.6*	-1	14*	0	2	13*	1	LXR ag=1;hcDAF12 conf=3
O=c1cc(-c2ccccc2)c2ccc(O)cc2o1	0	-1	1	1	0	·	·
CN(C)c1ccc(/C=C/c2nnnn2-c2ccccc2)cc1	11*	0	17*	4	3	22*	1	LXR ag=1;hcDAF12 conf=6.1*
O=[N+]([O-])c1ccc(/C=C/c2ccc3ccccc3n2)cc1	11*	1.0*	24*	-2	3.8*	13*	1	LXR ag=2;hcDAF12 conf=9.7*
CCc1ccccc1NC(=O)COc1ccc2c(c1)OCO2	-2	-2	1	2	0	·	·
Cc1ccccc1NC(=O)c1ccc2nccnc2c1	-2	-1	1	0	0	·	·
O=C(CN1CCCCC1)N=Nc1c(O)[nH]c2ccccc12	3	-1	1	3	0	·	·
Cc1ccc(NC(=O)c2ccc(Cl)nc2)cc1	8.7*	1.4*	14*	4	2	9	0	LXR ag=0;hcDAF12 conf=8.2*
Nc1nn(-c2ccccc2)c(N)c1N=Nc1ccccc1	9.0*	1	22*	-1	1	29*	1	LXR ag=1;hcDAF12 conf=4
SMILES	hcDAF-12 act	ssDAF12 agonist	hgDAF-12 ag	DAX1 inh-1	DAX1 inh-2	hgDAF12 conf	LXRb DAF12 ctr	others
N#Cc1c2c(c(Nc3ccccc3)n3c1nc1ccccc13)CCC2	0	-1	1	0	0	·	·
O=C1C(=Cc2cccs2)C(=O)c2ccccc21	-1	-1	0	0	0	·	·
COc1cccc(Nc2nc(-c3cccnc3)cs2)c1	13*	1.7*	14*	4.4*	2	17*	1	LXR ag=1;hcDAF12 conf=8.2*
Cn1c2nc3ccccc3c-2nc2ccccc21	8.3*	0	16*	2	2	15*	0	LXR ag=0;hcDAF12 conf=6.7*
Cc1ccc(C(=O)Nc2ncc(C)s2)s1	6.8*	0	17*	-2	2	18*	1	LXR ag=2;hcDAF12 conf=6.3*
CCCCN1C(=O)C(=O)N(CC(=O)N2CCN(c3ccccc3)CC2)C1=O	-1	0	4	0	2	·	·
Cc1cccc(C)c1C(O)c1ncc(-c2ccccc2Cl)[nH]1 (centres undefined)	-1	-1	1	·	0	·	·
CCC(=O)Nc1ccc2oc(-c3cccc(C)c3)nc2c1	6.9*	1	15*	-3	4.2*	16*	1	LXR ag=2;hcDAF12 conf=7.9*
O=C(c1ccccc1)n1c(=S)nc2ccccn21	15*	1.1*	16*	3	3	17*	1	LXR ag=2;hcDAF12 conf=14*
O=C(Nc1ncccc1O)c1ccc(Oc2ccccc2)cc1	6.8*	0	19*	1	3.8*	26*	1	LXR ag=1;hcDAF12 conf=5.8*
COc1ccccc1OCCC(=O)OCCN1C(=O)c2ccccc2C1=O	-1	-1	0	-1	0	·	·
COc1ccc2cc(C(N)=O)c(=Nc3ccccc3)oc2c1	14*	0	14*	2	4.3*	13*	1	LXR ag=1;hcDAF12 conf=2
Cc1c(Cl)cccc1N1C(=O)CC(NNC(=O)c2cccnc2)C1=O (centres undefined)	-1	-1	1	-1	0	·	·
CC(C)n1c(-c2ccc(N(C)C)cc2)nc2ccccc21	5.8*	1	16*	1	3	7	0
c1ccc2c(c1)cnc1ccccc12	0	-1	-1	0	0	·	·
COC(=O)CSc1nc2ccc(C)cc2[nH]1	2	-1	0	1	1	·	·
CCc1sc(C(=O)Nc2nccs2)cc1C	6.7*	0.9*	19*	2	2	21*	1	LXR ag=1;hcDAF12 conf=6.7*
O=C(Nc1ccc(F)c(Cl)c1)c1cc(C2CCCCN2C(=O)C2CC2)on1 (centres undefined)	0	-1	0	·	0	·	·
